# Bioassay records: PubChem, several laboratories
# Shown are actives, neighbours in structure and some others; about 7.2% of the full set was active somewhere.
# Bfl-1 A1 inh: caspase 3/7 activation in MEF A1-2A-BIM cells, primary screen, A1 inhibitor project, cell-based, luminescence, HTS. hit rate 0.066% among 330,000. caspase activation, % (no concentration beside the values). Caspase-Glo 3/7 luminescence, 3 h; percent of clofoctol response, vehicle zero;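 active = over half of replicate activation scores above 10%, or exactly half above 10 with the replicate mean above 10; inconclusive = replicate mean below 10 yet half the replicates above 10; inactive = over half of replicates below 10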
# AHR activator: AHR activators, primary screen, cell-based, luminescence, luciferase reporter, human; hit rate 2.5% among 320,000; AHR-responsive luciferase reporter cells; activation, % at 5 µM; in the data active = activation above about 47%;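 note: 0% = vehicle wells and 100% = reference agonist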
# VLA-4 inh: inhibition in human VLA-4 binding assay, primary screen, VLA-4 allosteric modulator project, MLPCN library, flow cytometry, VLA-4 expressing cells; ligand binding flow cytometry; hit rate 0.2% among 330,000; AID 2557, 2010; inhibition, % (about 7 µM as worked out from the volumes in the protocol); in the data active = inhibition above about 50%
# Efflux pump mplx: inhibitors of Candida efflux pumps in yeast, primary screen, S. cerevisiae, Nile Red, multiplex. hit rate 0.44% among 330,000. S. cerevisiae Candida pump triplex. AID 485275, 2010. inhibition, % at 10 µM;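 active = plate passing quality check with inhibition over a set limit, or well fluorescence over plate mean plus 4 SD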;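 note: Nile Red retained in pooled yeast measured as flow cytometry median fluorescence; 0% = buffer negative control and 100% = Enniatin B positive control; higher means more Nile Red kept so more efflux inhibition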
# Mot1-301 SUMO: yeast Mot1-301 growth rescue at high temperature, primary screen, SUMOylation pathway inhibitor project, S. cerevisiae, ATP luminescence, 38.5C. S. cerevisiae Mot1-301 growth rescue; percent above DMSO median, 100 means doubled. growth rescue, % at 18.8 µM. hit rate 1% among 320,000. AID 2716, 2010;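 active = every valid replicate shows activation above 250% relative to neutral control wells; inactive = the rest, any valid replicate at or below 250%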;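 note: OY570 slx delta 5 strain wells were the positive control but not used for scaling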
# ALR H2O2 inh: inhibitors of human ALR sulfhydryl oxidase, primary screen, biochemical, H2O2 detection, HRP-luminol luminescence, single point | FAD-linked sulfhydryl oxidase ALR (Homo sapiens), P55789 | purified ALR, DTT oxidation | inhibition, % (concentration not given with the values) | hit rate 3.8% among 290,000;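 active = mean replicate inhibition above about 79%, with every replicate also reaching it, limit read from the data; inconclusive = only one of the two criteria met; inactive = mean below limit and not every replicate reaching it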
# Active calls of the source: *; ? = inconclusive; · = no result shown.
SMILES,Bfl-1 A1 inh,AHR activator,VLA-4 inh,Efflux pump mplx,Mot1-301 SUMO,ALR H2O2 inh
CN1CCN(CC#Cc2ccccc2)CC1CCO (centres undefined),0,2,4,0,-14,-2
COc1cc(/C=N\NC(=O)c2sc(N)nc2C)cc(OC)c1OC,1,62*,16,0,2,-1
COc1ccc(CSc2nc(O)cc(=O)n2CC(C)C)cc1F,1,-4,0,0,-10,99*
COc1cc(/C=N/NC(=O)c2c(C)nc3ccc(Cl)cn23)cc(OC)c1OC,1,·,0,0,-7,8
Cc1ccc(NC(=O)c2cc(NC(=O)C3CC=CCC3C(=O)O)ccc2N2CCOCC2)cc1Cl (centres undefined),1,3,23,0,·,43
CCOc1cc(/C=C2\SC(=S)N(Nc3ccccc3)C2=O)ccc1O,-1,-2,-264,0,11,81*
COc1ccc(NC(=O)c2ccc3ccccc3c2)cc1,-4,58*,5,0,324,-7
Cc1ccc(-n2[nH]c(=O)c(-c3ccccn3)c2C)cc1,0,26,8,1,223,19
O=C(NN1C(=O)/C(=C/c2cccc(O)c2)SC1=S)c1ccccc1O,0,4,2,0,-8,99*
CCOC(=O)C1=C(Cc2ccc(Cl)cc2)C(=O)c2ccccc2C1=O,0,86*,·,1,29,1
CCOC(=O)N1CCN(C(=O)C2CCN(C(=O)c3ccc([N+](=O)[O-])cc3)CC2)CC1,-1,0,15,0,110,-5
O=C(NC(=S)Nc1cccc2c(O)cccc12)c1ccco1,0,25,-9,0,-7,99*
CCc1ccc(S(=O)(=O)c2n[nH]n3c2nc(=O)c2ccccc23)cc1,0,1,-1,0,86,0
Cc1nn(Cc2ccccc2)c(N)c1C#N,-1,1,12,0,35,-7
Clc1cccc(Nc2nc(-c3cccnc3)cs2)c1,-1,55*,6,0,148,3
Oc1ccc(Br)cc1CNc1cnc2ccccc2c1,0,5,16,0,117,55
Cc1cc(C)nc(NC(=S)Nc2cccc(F)c2)c1,1,48*,5,0,0,-14
COc1ccc(-c2cc3ccccc3n2CC(O)CN2CCOCC2)cc1 (centres undefined),2,4,-8,0,·,-4
NC(N)=NCC(O)CN(c1ccccc1)c1ccccc1 (centres undefined),-1,0,23,0,-6,99*
O=[N+]([O-])c1cccc(-c2csc(Nc3ccccc3)n2)c1,1,48*,13,0,22,6
COc1cccc(NCc2cc(=O)oc3cc(-c4ccccc4)c(O)cc23)c1,1,76*,-1,0,108,·
O=C(Cc1ccccc1)NNc1ccc2ccccc2c1,0,38,15,0,46,9
CCOc1ccc(S(=O)(=O)N2CN(c3cccc(C(C)=O)c3)c3nc4ccccc4nc32)cc1,0,56*,-1,0,-20,-2
CCC(=O)c1ccc(OCC(=O)OCC(=O)NCC2CCCO2)cc1 (centres undefined),0,-2,-2,0,-10,-5
O=[N+]([O-])c1ccc(S(=O)(=O)CC2CSc3nc4ccccc4n32)cc1 (centres undefined),-2,2,9,0,-4,-17
CC(C)NC(=O)CC(=O)N/N=C/c1ccc(F)cc1,0,0,9,0,3,-8
